The chains are these.
B1: PhoQ; a variant is named by its letters at X, in order, P23837 (parent)
chain: MKKLLRLFFPLSLRVRFLLATAAVVLVLSLAYGMVALIGYSVSFDKTTFRLLRGESNLFYTLAKWENNKLHVELPENIDKQSPTMTLIYDENGQLLWAQRDVPWLMKMIQPDWLKSNGFHEIEADVNDTSLLLSGDHSIQQQLQEVREDDDDAEMTHSVAVNVYPATSRMPKLTIVVVDTIPVELKSSYMVWSWFIYVLSANLLLVIPLLWVAAWWSLRPIEALAKEVRELEEHNRELLNPATTRELTSLVRNLNRLLKSERERYDKYRTTLTDLTHSLKTPLXXLQXXLRSLRSEKMSVSDAEPVMLEQISRISQQIGYYLHRASMRGGTLLSRELHPVAPLLDNLTSALNKVYQRKGVNISLDISPEISFVGEQNDFVEVMGNVLDNACKYCLEFVEISARQTDEHLYIVVEDDGPGIPLSKREVIFDRGQRVDTLRPGQGVGLAVAREITEQYEGKIVAGESMLGGARMEVIFGRQHSAPKDE

This note sets out measurements from a collection of fitness landscapes (doi:10.1126/science.1257360).

The full ranking holds about 140,000 sequences; the median of “enrichment ratio after two sorts for PhoP signalling” is about 0, and the highest 2% start at about 11. The entries come from a sample that favours the highest values as a whole. Bounds are passed on as bounds.

This assay covers variants of B1. The assay is described as follows: enrichment ratio after two sorts for PhoP signalling (ratio (wild type AVST 3.29)); higher = more functional. Particulars: with PhoP (E. coli).
Take EETH: the enrichment ratio is not above 0.25. With DEAP, the enrichment ratio is not above 0.25.

With LAGN, the enrichment ratio was not above 0.25.

As to GGLE, the enrichment ratio is not above 0.25.

For MLEW, the enrichment ratio is not above 0.25. Under YYHY stands not above 0.25.

For YYHL, the enrichment ratio was not above 0.25.

As to TEHY, the enrichment ratio turned out to be 11.4. Then NEHY, with not above 0.25; and NEHS, with not above 0.25. Then TEHP, with not above 0.25. With YYHS, the enrichment ratio was not above 0.25. As for TEHF, the enrichment ratio turned out to be 3.55. For the variant TEHI, the enrichment ratio came out at 14.2. Then NEHL, with not above 0.25; and TEHS, with 18.1; and TEHL, with 12.5. Under PQEA stands not above 0.25.

For YVFQ, the enrichment ratio was not above 0.25. Under IQHV stands not above 0.25. Then PPCA, with not above 0.25. Under ETDW stands not above 0.25. For the variant TNRM, the enrichment ratio is not above 0.25. Under MNWM stands 4.81; under MNTI, 13.1. Under TNCL stands 0.276; under MLTM, 4.75. Turning to MNTM, the enrichment ratio is 18.9.

As to MNTC, the enrichment ratio was not above 0.25. Regarding TNTM, the enrichment ratio amounted to 31.2. Turning to MNTS, the enrichment ratio is not above 0.25. Then KHVC, with not above 0.25; and QGRV, with not above 0.25; and HNCH, with not above 0.25.

As to VGDV, the enrichment ratio was not above 0.25. As for NEGH, the enrichment ratio was not above 0.25. As to SRIQ, the enrichment ratio was not above 0.25. On to SGIE, for which the enrichment ratio was not above 0.25. Under SGHP stands not above 0.25.

SGGQ: the enrichment ratio came to 14.9.

As to SGIQ, the enrichment ratio came out at 11.9. With SGMQ, the enrichment ratio worked out at 15.4. Then TGMQ, with not above 0.25. Under SGSQ stands 12.9; under SGDS, not above 0.25.

SGGK: the enrichment ratio is not above 0.25.

For SGGA, the enrichment ratio stood at 8.12. Take SGKA: the enrichment ratio is not above 0.25.

Regarding AGYL, the enrichment ratio turned out to be 4.28. Then QKLN, with not above 0.25. Take QYFC: the enrichment ratio is not above 0.25. Under SGFQ stands 2.13; under EDPV, not above 0.25; under PQAT, not above 0.25. Under TKML stands 19.2; under MEML, 12; under FAML, 6.33.

With VRML, the enrichment ratio is not above 0.25. Then NRML, with not above 0.25. Under MKML stands not above 0.25. Then HKML, with not above 0.25; and VKML, with not above 0.25. On to PTML, for which the enrichment ratio was not above 0.25.

Regarding MAML, the enrichment ratio is 25.7.

As to MAKL, the enrichment ratio was not above 0.25. Then TEML, with 28.6; and SWHC, with not above 0.25; and WHRD, with not above 0.25. Under PISS stands not above 0.25; under LFSF, not above 0.25. Then RFYN, with not above 0.25; and DIQW, with not above 0.25. For IIYH, the enrichment ratio was not above 0.25. Under MIWL stands 3.25. Under MMML stands not above 0.25.

In the case of MTML, the enrichment ratio is 4.85. Then MCML, with 17.5; and MIRL, with not above 0.25; and MIML, with 14. Under KEPP stands not above 0.25; under HSFC, not above 0.25; under TLKM, not above 0.25.

For CNFF, the enrichment ratio is not above 0.25. Take QNDV: the enrichment ratio is not above 0.25. In the case of MFMM, the enrichment ratio was not above 0.25. Under MGTC stands 0.695; under MGTI, 12.5; under MGMM, 37.6. Then MGTM, with 13.6; and MGTS, with not above 0.25; and MGTA, with not above 0.25. Under MGTH stands not above 0.25; under MGAM, 14.1; under MGDH, not above 0.25. With HFMM, the enrichment ratio is not above 0.25. Under MGCK stands 3.89; under HMRE, not above 0.25. Under WQTY stands not above 0.25; under YKIG, not above 0.25; under VGNS, not above 0.25. Then HWDL, with not above 0.25. With SSRL, the enrichment ratio is not above 0.25. With YEQT, the enrichment ratio is not above 0.25. Under LCHM stands not above 0.25; under MVGN, 10.6. Regarding IKTK, the enrichment ratio was not above 0.25. Then MGGM, with 9.49. Then MGWM, with 21. Under MGDM stands not above 0.25; under SATF, 11.2; under WLTF, not above 0.25. Consider SNTF, for which the enrichment ratio amounted to 12.1. Under KATF stands not above 0.25; under SRTF, not above 0.25; under SSTF, 7.3. Then LNTF, with not above 0.25. Then SLTF, with 12.2; and SITF, with 11.8; and LLTF, with not above 0.25.

As for KYTF, the enrichment ratio is not above 0.25. In the case of NATF, the enrichment ratio was not above 0.25.

On to LNWL, for which the enrichment ratio was not above 0.25. Under ERPG stands not above 0.25; under NYCA, not above 0.25; under IDCL, not above 0.25. For the variant VING, the enrichment ratio is not above 0.25. Under WSTV stands not above 0.25; under NMQL, not above 0.25; under KSQL, not above 0.25. Regarding TVQL, the enrichment ratio was 16.7. Then HAQL, with not above 0.25. Take MMQL: the enrichment ratio was not above 0.25. Under LAQL stands not above 0.25. Then TMQL, with 12.8. Then DWQL, with not above 0.25. SPQL: the enrichment ratio is not above 0.25.

On to TSQL, for which the enrichment ratio came out at 14. On to NVQL, for which the enrichment ratio was not above 0.25.

Consider TQQL, for which the enrichment ratio stood at 11.6. Then NGLW, with not above 0.25; and YAWN, with not above 0.25. Then QRCA, with not above 0.25; and FANK, with not above 0.25. Then PWMR, with not above 0.25; and YMPP, with not above 0.25. With PLMP, the enrichment ratio was not above 0.25. Then FLRE, with not above 0.25; and MFVW, with not above 0.25; and LQNW, with not above 0.25.

LNQL: the enrichment ratio is not above 0.25.

Take NAQL: the enrichment ratio was not above 0.25. As to TLQL, the enrichment ratio came to 13. Then KAQL, with 1.07; and MNQL, with not above 0.25; and KLQL, with not above 0.25. As for YAQL, the enrichment ratio was not above 0.25. As to TKQL, the enrichment ratio stood at 23.2. Under TNQL stands 12.7; under WFHV, not above 0.25; under AFMF, not above 0.25. Then WQHR, with not above 0.25. Then AKRK, with not above 0.25; and KMSL, with not above 0.25. Turning to NEEV, the enrichment ratio is not above 0.25. Then TMEC, with 11.9; and NEEC, with not above 0.25; and KMEC, with not above 0.25. Then KMEI, with not above 0.25; and TMSL, with 13.1; and NMSL, with not above 0.25. Take TMEI: the enrichment ratio came to 17.7. Then DMEI, with not above 0.25; and TMEV, with 25; and TMFV, with 0.532. Take IVWG: the enrichment ratio was not above 0.25. Under GKHD stands not above 0.25. Consider RMMR, for which the enrichment ratio is not above 0.25.

VNCL: the enrichment ratio is 4.33. Under RQDI stands not above 0.25; under MCGY, not above 0.25; under TMGL, 7.75.

With DMHL, the enrichment ratio is not above 0.25. Under MMHL stands 1.34; under TMHL, 11.6. Then TMWL, with not above 0.25; and TMEL, with 15.3. For the variant HEGR, the enrichment ratio is not above 0.25. Then IMAF, with not above 0.25. Then LWKN, with not above 0.25; and VRPW, with not above 0.25. Under HNFA stands not above 0.25. For the variant TPCH, the enrichment ratio is not above 0.25.

On to VYYN, for which the enrichment ratio is not above 0.25. Then VLGI, with not above 0.25. Then SLCN, with 11.5. Under SHLN stands 2.15. In the case of ELCN, the enrichment ratio was not above 0.25. As for THCN, the enrichment ratio is 4.64. Under CLCN stands 23.2; under SHCN, 13.2.

Turning to WLCN, the enrichment ratio was not above 0.25. Then GLCN, with 12.8. Turning to GLCI, the enrichment ratio stood at 9.01. Under GLLN stands not above 0.25. Regarding CLLN, the enrichment ratio was not above 0.25.

Turning to STCN, the enrichment ratio was 8.56.

Take VNQW: the enrichment ratio was not above 0.25. Under HNQK stands not above 0.25; under YVDP, not above 0.25. With RGYW, the enrichment ratio is not above 0.25. Under TCKY stands not above 0.25. Under SILN stands 8.2. On to SVLN, for which the enrichment ratio is 7.1. As to SVNL, the enrichment ratio is not above 0.25.

As to SVCN, the enrichment ratio came to 19.4. Then SSCN, with 16.9. Then SSLN, with 6.84; and SICN, with 20.7; and KSCN, with not above 0.25.

Take FSCN: the enrichment ratio was not above 0.25. Then TSCN, with 26.6; and NSCN, with not above 0.25. Under KYCN stands not above 0.25; under KIAC, not above 0.25. Under GADV stands not above 0.25; under GNVT, not above 0.25; under LQFF, not above 0.25. With YIPQ, the enrichment ratio is not above 0.25. Under LFCN stands not above 0.25; under RNVA, not above 0.25; under IHQN, not above 0.25. With VDDC, the enrichment ratio is not above 0.25. Then DQCK, with not above 0.25; and LVLE, with not above 0.25. As for SCCN, the enrichment ratio came out at 17.1. Then SQCN, with 10.1. Under VCCN stands not above 0.25; under LVPD, not above 0.25. Then TRFL, with not above 0.25; and DSSW, with not above 0.25. EETG: the enrichment ratio turned out to be 3.69.

As to MITR, the enrichment ratio was not above 0.25. Under SGAY stands 15.2. Under SGDY stands not above 0.25. Then SGYI, with 2.6; and SGGY, with 22.8. Regarding SGWY, the enrichment ratio was not above 0.25. Then SGNY, with not above 0.25; and MFNP, with not above 0.25; and RNKF, with not above 0.25. Then GSLY, with 7.32. With GSTI, the enrichment ratio is 12.2. Consider GSCF, for which the enrichment ratio is 11.5. Under KSCF stands not above 0.25; under GSHF, not above 0.25. For the variant GSWI, the enrichment ratio was not above 0.25. Under MERP stands not above 0.25; under VWLN, not above 0.25. Under DNMN stands not above 0.25; under AIMK, not above 0.25. Regarding NALK, the enrichment ratio is not above 0.25. Under AALT stands 11.9; under ATLA, 9.51; under AAAT, not above 0.25. As to AAMK, the enrichment ratio came out at 35.5.

Take KALK: the enrichment ratio was not above 0.25. For the variant AALK, the enrichment ratio came to 12. As for ATLK, the enrichment ratio worked out at 17. Then YTLK, with not above 0.25; and NAMK, with not above 0.25; and AALA, with 7.36. Under HSVK stands not above 0.25.

Consider TFLL, for which the enrichment ratio worked out at 3.21. As for PAYK, the enrichment ratio was not above 0.25. Then PNPY, with not above 0.25; and GVVL, with 1.14; and FWES, with not above 0.25.

Turning to MFHN, the enrichment ratio is not above 0.25. For VGKH, the enrichment ratio was not above 0.25. Consider TSNW, for which the enrichment ratio is not above 0.25. Under KSAT stands not above 0.25. Then KSNS, with not above 0.25; and TSAT, with 11.6; and TSNT, with 11.9. Then KSNT, with not above 0.25. Consider TSNY, for which the enrichment ratio is 8.01.

NSAT: the enrichment ratio is not above 0.25. Under TSNS stands 12.8; under GLRK, not above 0.25; under FLKG, 0.285.

Consider GCSH, for which the enrichment ratio is not above 0.25. Then AATM, with 0.767; and RWIC, with not above 0.25; and FLKL, with not above 0.25. For GNCN, the enrichment ratio is not above 0.25. Under GICA stands 11.2; under GICP, not above 0.25; under GIVG, 10.4. Then GICS, with 11.2; and GNCA, with 9.24; and GNCS, with 7.94. Under GICG stands 15.9; under GNCG, not above 0.25; under GICI, 7.05. As for GICN, the enrichment ratio amounted to 13.8. As to GILN, the enrichment ratio was 10.6.
